The panel holds about 83,000 compounds, 20% with a hit somewhere; the sample as a whole holds those more often.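 How to read the values: 0–100, growth inhibition (40 = 60% inhibited); 0, no net growth; -100 to 0, cell death (-40 = 40% of starting cells died; -100 = all dead).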 Active and inactive are the calls of the source. How the source made its calls: active means growth percent below 10; inactive means the rest.
Key:
Assay in all cases: NCI-60 one-dose screen, 48 h (100 = growth as untreated, 0 = no growth, -100 = all killed)
Conditions in all cases: 10 µM unless noted
T-47D breast = test system: T-47D breast
BT-549 breast = test system: BT-549 breast
MDA-MB-435 melanoma = test system: MDA-MB-435 melanoma
SW-620 colon = test system: SW-620 colon
MCF7 breast = test system: MCF7 breast
HCT-116 colon = test system: HCT-116 colon
HCC-2998 colon = test system: HCC-2998 colon
KM12 colon = test system: KM12 colon

Measured: growth

CN(C)C(=S)N=Nc1c(O)[nH]c2ccccc12
active: HCT-116 colon 3.73%
inactive: T-47D breast 25% | BT-549 breast 30.7% | MDA-MB-435 melanoma 40.3% | SW-620 colon 30.2% | MCF7 breast 17.8% | HCC-2998 colon 23.9% | KM12 colon 25.9%

Cn1nc(N)c2cc([C@@H]3Nc4ccc5[nH]ncc5c4[C@H]4C5CCC(C5)[C@@H]34)ccc21 (some centres not stated)
active: MDA-MB-435 melanoma -66.6%
inactive: T-47D breast 43.6% | BT-549 breast 38% | SW-620 colon 22.4% | MCF7 breast 18.8% | HCT-116 colon 14.5% | HCC-2998 colon 18% | KM12 colon 16.6%

N#CCCN=Nc1c(O)[nH]c2ccc(F)cc12
inactive: T-47D breast 96.4% | BT-549 breast 108% | MDA-MB-435 melanoma 96.6% | SW-620 colon 98.3% | MCF7 breast 93.9% | HCT-116 colon 95.1% | HCC-2998 colon 97.9% | KM12 colon 101%

NC(=O)c1cc(I)ccc1NC(=O)/C=C/c1ccccc1Cl
active: MDA-MB-435 melanoma -31.8% | MCF7 breast 7.38%
inactive: T-47D breast 26.6% | BT-549 breast 70.1% | SW-620 colon 26.9% | HCT-116 colon 14.5% | HCC-2998 colon 23.4% | KM12 colon 10.6%

Cc1ccc(-c2onc3c(=O)[nH]nc(-c4ccccc4)c23)cc1
inactive: T-47D breast 37.1% | BT-549 breast 40.5% | SW-620 colon 34.7% | MCF7 breast 24% | HCT-116 colon 25.8% | HCC-2998 colon 60.5% | KM12 colon 29.3%
active: MDA-MB-435 melanoma -34.6%

Cc1ccc(NS(=O)(=O)c2ccc(-c3cnc(C4CC4)o3)cc2)cc1C
active: MDA-MB-435 melanoma 4.45%
inactive: T-47D breast 26.4% | BT-549 breast 35.5% | SW-620 colon 19.7% | MCF7 breast 12.1% | HCT-116 colon 19.4% | HCC-2998 colon 45% | KM12 colon 42.8%

CN(C)c1ccc(N=Nc2ccc(Br)cn2)c(O)c1
inactive: T-47D breast 30.2% | BT-549 breast 38.2% | MDA-MB-435 melanoma 33% | SW-620 colon 26.1% | MCF7 breast 10.4% | HCT-116 colon 25.5% | HCC-2998 colon 34.3% | KM12 colon 26.7%

O=[N+]([O-])c1ccc(Nc2nc(NCCN3CCOCC3)ncc2[N+](=O)[O-])cc1
inactive: T-47D breast 100% | BT-549 breast 89% | MDA-MB-435 melanoma 97.8% | SW-620 colon 89.1% | MCF7 breast 79.8% | HCT-116 colon 88.1% | HCC-2998 colon 93.4% | KM12 colon 99%

COc1cc2c(cc1OC)C(Sc1ccc(SC)cc1)c1c(nc(N)c(C#N)c1N)O2 (configuration not stated)
active: T-47D breast -47.1% | BT-549 breast -73.9% | MDA-MB-435 melanoma -90.8% | SW-620 colon -68.9% | MCF7 breast -51.2% | HCT-116 colon -86.8% | HCC-2998 colon -84.9% | KM12 colon -72%

O=C1c2cc3c(cc2-c2c1c1ccc(F)cc1c(=O)n2C[C@H](O)[C@H](O)[C@H](O)CO)OCO3
active: T-47D breast -14.8% | BT-549 breast -11.3% | MDA-MB-435 melanoma -75.6% | SW-620 colon 1.12% | MCF7 breast 0.35% | HCT-116 colon 9.02% | HCC-2998 colon -50.2% | KM12 colon 3.9%

O=C1Nc2c(ccc(Cl)c2Cl)/C1=C\c1cc(C(F)(F)F)cc(C(F)(F)F)c1
inactive: BT-549 breast 14.9% | HCC-2998 colon 12.8%
active: T-47D breast -0.235% | MDA-MB-435 melanoma -53.4% | SW-620 colon -77.6% | MCF7 breast -3.68% | HCT-116 colon -61.3% | KM12 colon -74.6%

N#Cc1nnn(-c2ccc(S(N)(=O)=O)cc2)c1NC(=O)CCl
inactive: T-47D breast 95.2% | BT-549 breast 97.1% | MDA-MB-435 melanoma 99.6% | SW-620 colon 102% | MCF7 breast 90.9% | HCT-116 colon 94.6% | HCC-2998 colon 106% | KM12 colon 94.9%

O=C(/C=C/C=C/c1ccc2c(c1)OCO2)N/N=C\c1ccc(O)cc1O
active: HCT-116 colon 8.67%
inactive: T-47D breast 23.9% | BT-549 breast 27.3% | MDA-MB-435 melanoma 32.6% | SW-620 colon 26.5% | MCF7 breast 14.1% | HCC-2998 colon 38.9% | KM12 colon 23.4%

Cc1ccc(C2Oc3ccccc3C3CC(c4cccs4)=NN32)cc1 (configuration not stated)
inactive: T-47D breast 94.7% | BT-549 breast 86.6% | MDA-MB-435 melanoma 103% | SW-620 colon 102% | MCF7 breast 80.4% | HCT-116 colon 99.9% | HCC-2998 colon 98.7% | KM12 colon 94.3%

O=CNc1ccc2c(c1)Cc1cccc(NC=O)c1-2
inactive: T-47D breast 96.8% | BT-549 breast 94.1% | MDA-MB-435 melanoma 100% | SW-620 colon 98.2% | MCF7 breast 86.1% | HCT-116 colon 95.2% | HCC-2998 colon 97.4% | KM12 colon 67.8%

COc1cccc(-c2nn(C(C)(C)C)cc2-c2ccnc(NCCCNS(=O)(=O)c3ccc(C)cc3)c2)c1
inactive: T-47D breast 98.1% | BT-549 breast 101% | MDA-MB-435 melanoma 104% | SW-620 colon 103% | MCF7 breast 102% | HCT-116 colon 96.7% | HCC-2998 colon 113% | KM12 colon 101%

COc1ccc(Nc2c3c4c(cccc4[nH]c2=O)C(=O)c2ccccc2-3)cc1
inactive: T-47D breast 75.6% | SW-620 colon 19%
active: BT-549 breast 6.53% | MDA-MB-435 melanoma -52.4% | MCF7 breast 0.568% | HCT-116 colon 4.08% | HCC-2998 colon -5.28% | KM12 colon -36.2%

OCc1ccc(N2CCc3cccc(F)c3C2)cc1Cl
active: T-47D breast 1.88% [0.1 µM]
inactive: BT-549 breast 114% [0.1 µM] | MDA-MB-435 melanoma 111% [0.1 µM] | SW-620 colon 34.5% [0.1 µM] | MCF7 breast 12.8% [0.1 µM] | HCT-116 colon 18.1% [0.1 µM] | HCC-2998 colon 81% [0.1 µM] | KM12 colon 101% [0.1 µM]

CSc1nc(Nc2cccc(NC(=O)CCl)c2)c(C#N)c(-c2cccc([N+](=O)[O-])c2)n1
active: SW-620 colon 7.84% | MCF7 breast 0% | HCT-116 colon -6.05%
inactive: T-47D breast 12.2% | BT-549 breast 14.3% | MDA-MB-435 melanoma 45.3% | HCC-2998 colon 105% | KM12 colon 88.5%

N#Cc1c(-c2ccc(Cl)cc2)nc(N=Nc2c(O)[nH]c3ccc(Cl)cc23)nc1N1CCOCC1
inactive: T-47D breast 99.8% | BT-549 breast 92.1% | MDA-MB-435 melanoma 97.5% | SW-620 colon 91.8% | MCF7 breast 97.9% | HCT-116 colon 93.2% | HCC-2998 colon 96.3% | KM12 colon 101%

COc1ccc(-n2nc(C)c3c(Oc4ccc(NC(=O)Nc5c(Cl)cccc5Cl)cc4)ncnc32)cc1
inactive: T-47D breast 87.4% | BT-549 breast 117% | MDA-MB-435 melanoma 100% | SW-620 colon 95.7% | MCF7 breast 96.4% | HCT-116 colon 109% | HCC-2998 colon 100% | KM12 colon 100%

N=C(N)c1ccc(-c2ccc(-c3ccc4ccccc4c3)s2)s1
active: T-47D breast 7.01% | SW-620 colon -70.9% | MCF7 breast -66.7% | HCT-116 colon -70.5% | HCC-2998 colon -69.1% | KM12 colon -27.2%
inactive: BT-549 breast 82.5% | MDA-MB-435 melanoma 11.3%

COc1cc(C2CC(=O)c3ccccc3N2)cc(OC)c1OC (configuration not stated)
inactive: T-47D breast 92.6% | BT-549 breast 104% | MDA-MB-435 melanoma 105% | SW-620 colon 100% | MCF7 breast 96.8% | HCT-116 colon 104% | HCC-2998 colon 109% | KM12 colon 99.6%

CC(=O)OCCC/C(=C/c1cc2ccccc2c2ccccc12)[N+](=O)[O-]
active: T-47D breast -66.7% | BT-549 breast -50% | MDA-MB-435 melanoma -36.2% | SW-620 colon -88.2% | MCF7 breast -87.8% | HCT-116 colon -100% | HCC-2998 colon -99.5% | KM12 colon -99.2%

N#CCCN=Nc1c(O)[nH]c2ccc([N+](=O)[O-])cc12
inactive: T-47D breast 93.1% | BT-549 breast 107% | MDA-MB-435 melanoma 111% | SW-620 colon 99.9% | MCF7 breast 86.8% | HCT-116 colon 96.5% | HCC-2998 colon 111% | KM12 colon 101%

Cn1c(NCCc2ccc(O)c(O)c2)nc2c1c(=O)n(Cc1ccc(Cl)c(Cl)c1)c(=O)n2C
inactive: T-47D breast 58% | BT-549 breast 67.1% | MDA-MB-435 melanoma 73% | SW-620 colon 76.5% | MCF7 breast 79% | HCT-116 colon 64.8% | HCC-2998 colon 90.6% | KM12 colon 71.9%

COc1ccc(/C=C/c2nc3ccccc3nc2/C=C/c2ccc(OC)cc2)cc1
inactive: T-47D breast 78.1% | BT-549 breast 104% | MDA-MB-435 melanoma 88.4% | SW-620 colon 92.6% | MCF7 breast 80.9% | HCT-116 colon 89% | HCC-2998 colon 104% | KM12 colon 99.6%

COc1ccccc1NS(=O)(=O)c1ccc2oc(SC(C)C)nc2c1
inactive: T-47D breast 67.2% | BT-549 breast 87.6% | MDA-MB-435 melanoma 88.2% | SW-620 colon 102% | MCF7 breast 82.3% | HCT-116 colon 63.4% | HCC-2998 colon 26% | KM12 colon 98.7%

Cc1cc(N2CCSCC2)nc(NC2CCCC(Nc3ccnc4cc(Cl)ccc34)C2)n1 (configuration not stated)
active: T-47D breast -37.2% | BT-549 breast -60.2% | MDA-MB-435 melanoma -88.5% | SW-620 colon -60.8% | MCF7 breast -36.3% | HCT-116 colon -65.6% | HCC-2998 colon -58.3% | KM12 colon 8.04%

Source: PubChem BioAssay (NCI)
